An excerpt weighted towards active compounds, which were near 1.2% of everything screened.
CtBP-E1A blk: CtBP/E1A binding inhibition. AlphaScreen GST-E1A/His-CtBP binding, 1536-well; stronger effect = lower value. activity change, % (concentration not given with the values). actives 0.49% (n = 340,000). AID 651724
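In 5 uL wells, 23 nL compound meets equimolar GST-E1A and His-CtBP (5X stock 125 nM each) for 2 h, 37 °C. Beads (5X, 50 ug/mL) then 1 h, 37 °C, dark.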
pAkt inh: Akt phosphorylation inhibition; activity change, % for hits at 50 µM; Neuro2A IGF-stimulated pAkt S473 HTRF, 20 min; stronger effect = lower value; AID 651550; actives 0.32% (n = 360,000); in the data active means activity change below about -80%; inconclusive means mostly about -51% to -80%
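Single-point screen (50 µM final compound) in Neuro2A cells stimulated 20 min with 6 nM IGF at 37 deg C. After lysis, Ser473-phosphorylated Akt read by HTRF (ex 330 nm, em 615/665 nm) as the 665/615 ratio.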
CCT modulator: modulators of cytosolic chaperonin (CCT/TRiC) activity | activity change, % (concentration not given with the values), hits read low | purified chaperonin ATPase assay, HTRF ADP detection, 30 min | actives 0.3% (n = 360,000); in the data active means activity change below about -30%
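TRiC (40 or 20 nM final, by batch activity) in 30 mM Tris pH 7.4, 100 mM KCl, 5 mM MgCl2, 1 mM DTT was treated with compound at 76 uM single dose, then 10 uM ATP, 30 min at 37 °C. ADP was read by HTRF Transcreener.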
Six1-Eya2 inh: blocks human Six1 binding to Eya2 | activity change, % (test concentration not listed) | AlphaScreen GST-Six1/His-Eya2 binding, biochemical; stronger effect = lower value | AID 651725 | Q15475+O00167 | actives 0.56% (n = 360,000)
Target sequence (O00167 whole entry, looked up): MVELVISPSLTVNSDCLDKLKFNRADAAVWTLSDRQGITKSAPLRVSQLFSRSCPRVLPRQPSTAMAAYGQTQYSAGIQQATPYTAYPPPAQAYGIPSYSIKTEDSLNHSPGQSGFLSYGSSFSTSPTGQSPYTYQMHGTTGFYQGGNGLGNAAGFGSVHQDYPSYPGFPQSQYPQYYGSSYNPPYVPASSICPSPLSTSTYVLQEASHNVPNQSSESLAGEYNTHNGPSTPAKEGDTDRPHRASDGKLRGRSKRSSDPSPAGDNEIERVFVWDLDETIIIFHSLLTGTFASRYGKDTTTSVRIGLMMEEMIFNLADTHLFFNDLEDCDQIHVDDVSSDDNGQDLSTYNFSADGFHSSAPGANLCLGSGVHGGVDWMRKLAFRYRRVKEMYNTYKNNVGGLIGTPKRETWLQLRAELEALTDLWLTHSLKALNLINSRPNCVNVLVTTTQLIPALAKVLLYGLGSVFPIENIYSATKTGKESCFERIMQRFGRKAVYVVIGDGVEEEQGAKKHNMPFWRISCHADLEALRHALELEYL
Target sequence (Q15475 whole entry, looked up): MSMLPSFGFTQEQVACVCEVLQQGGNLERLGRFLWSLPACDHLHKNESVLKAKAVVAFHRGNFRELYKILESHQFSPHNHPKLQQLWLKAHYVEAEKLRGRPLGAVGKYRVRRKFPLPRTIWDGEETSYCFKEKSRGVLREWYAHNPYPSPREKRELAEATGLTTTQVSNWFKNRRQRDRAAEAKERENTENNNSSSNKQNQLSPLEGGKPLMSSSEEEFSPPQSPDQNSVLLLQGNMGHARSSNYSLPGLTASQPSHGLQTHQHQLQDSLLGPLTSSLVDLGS
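Compounds are tested against tagged Six1 and Eya2 proteins bridged by glutathione donor and nickel acceptor beads; after a one-hour incubation at 37 °C without light, AlphaScreen emission is recorded.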
* marks the source's active call; other numbers are inactive results; i = inactive; ? = inconclusive; . = not tested or not shown. Unless noted, no stated cut-off is given here; in the data, active means activity change below about -65%; inconclusive means mostly about -30% to -63%; inactive means weaker than that. On the % scale 0 is the no-effect control and ±100 the full control effect.

SMILES | CtBP-E1A blk | pAkt inh | CCT modulator | Six1-Eya2 inh
COc1ccc2[nH]c3c(c2c1)CNCC3 | -0.7 | i | 1.1 | -6.0
CC1=CC(=O)C2(C)C(C)=C(C)C12C (stereo not given) | 0.5 | i | -0.5 | -0.8
CCCn1cnnc1CNC(=O)[C@H]1O[C@@H](n2cnc3c(N)ncnc32)[C@H](O)[C@@H]1O | 6.7 | i | 1.4 | 6.8
CCn1c(SCc2ccc(C(=O)Nc3nccs3)cc2)nnc1-c1ccc(NC(C)=O)cc1 | ? | -107.4%* | -1.3 | ?
O=C(CSC1=NNC(c2ccccn2)S1)Nc1cccc(Cl)c1 (stereo not given) | -96.0* | i | -1.5 | -89.2*
CC(=O)Nc1c2c3c(cccc3n(C)c1=O)C(=O)c1ccccc1-2 | -3.0 | -113.2%* | -1.3 | -12.6
Oc1ccc(CN2CCC(Cc3ccccc3)CC2)c2cccnc12 | ? | i | -0.1 | -72.6*
O=C(Cc1ccccc1)NCCCc1ccccc1 | 8.5 | i | -0.1 | 7.1
COC(=O)c1ccc(CSc2nc3ccccc3s2)o1 | 34.2 | i | -0.3 | 14.0
Nc1nc(-c2ccccn2)nc(N)c1Cc1ccc(Cl)cc1Cl | -91.1* | i | 0.2 | -80.4*
C(=NNc1ccc2ccccc2n1)c1ccccn1 | -69.0* | i | -1.5 | -69.0*
NC1(C(=O)O)CSSC1 | -0.2 | i | 1.0 | -88.0*
Oc1ccc(COCc2ccccc2)c2cccnc12 | -97.9* | i | -2.5 | -90.1*
CCOC(=O)c1c(NC(=O)COC(=O)Cc2n[nH]c(=O)c3ccccc23)sc(C(=O)NC)c1C | -7.2 | i | -0.1 | 3.5
O=C(c1cccc2ccccc12)C1CCCN(C(=O)c2ccc(N3CCOCC3)cc2)C1 (stereo not given) | 0.4 | i | -2.6 | 0.2
CCn1cc(Br)c(C(=O)NC(=S)Nc2ccc(C(=O)OC)cc2)n1 | -17.0 | i | -1.6 | 4.6
CCOC(=O)C1C(=O)NC(N2CCN(Cc3ccccc3)CC2)=NC1c1ccccc1 (stereo not given) | -4.0 | -86.6%* | -4.6 | -13.5
O=C(NCC12CC3CC(CC(C3)C1)C2)c1nc2ncccn2n1 | 7.1 | -118.8%* | -2.1 | 1.8
COc1cc2ccc(C(=O)O)cc2cc1OC | -2.9 | i | -5.0 | 5.3
Nc1nc(Nc2ccc(Cl)cc2)c(NC=O)c(=O)[nH]1 | -17.6 | i | -1.1 | -9.1
COc1ccc(S(=O)(=O)c2c(O)c3ccc(C(=O)Nc4ccccc4F)cc3[nH]c2=O)cc1 | -24.3 | i | -0.6 | ?
CC1(c2ccccc2)NC(=O)N(CC(=O)Nc2ccccc2N2CCCCC2)C1=O (stereo not given) | -0.1 | i | 0.6 | 2.6
OC[C@@H]1CN(Cc2ccc(Cl)cc2)C[C@H](n2cnc3c(Nc4ccccc4)ncnc32)O1 | 0.1 | i | 1.6 | -5.5
OC(CN1C2=NCCN2c2ccccc21)c1ccc2c(c1)OCO2 (stereo not given) | -3.9 | -118.2%* | -3.5 | 4.8
CCCCn1c(SCC(=O)Nc2ccc(NC(C)=O)cc2)nc2ccccc2c1=O | -17.1 | i | -3.7 | -1.3
SMILES | CtBP-E1A blk | pAkt inh | CCT modulator | Six1-Eya2 inh
COc1ccc2nc(Nc3nc(CSc4nnnn4-c4ccccc4)cc(=O)[nH]3)nc(C)c2c1 | -0.2 | -120.5%* | -7.4 | 2.7
Nc1nnc(CC(=O)N/N=C/c2ccc(-c3cccc(C(=O)O)c3)o2)s1 | -71.3* | i | 1.3 | -65.7*
COc1ccc([N+](=O)[O-])cc1N(CC(=O)N1CCN(Cc2ccccc2)CC1)S(C)(=O)=O | -13.7 | i | -0.9 | 26.1
CCC(C)(C)NC(=O)C(c1ccccn1)N(C(=O)c1csnn1)c1ccc(C)cc1 (stereo not given) | 9.9 | i | -33.9* | 6.6
O=S(=O)(Cc1ccccc1Cl)N1CCCC1 | -78.7* | i | -0.9 | 2.2
O=C(Nc1nc(-c2ccccn2)cs1)c1cc2ccccc2o1 | -68.3* | i | -0.7 | -77.4*
NC(=O)CSc1nnc(-c2ccc(O)cc2)n1Cc1ccco1 | -89.8* | i | 0.4 | -87.1*
O=S(=O)(Nc1cccc2cccnc12)c1ccc(S(=O)(=O)N2CCCC2)cc1 | -90.3* | i | -4.7 | -75.7*
CC(=O)Nc1sc2c(c1C(c1ccccn1)N1CCCC1)CCCC2 (stereo not given) | 3.5 | i | 1.8 | -14.7
COc1ccccc1CN1CC(=O)N2CSC[C@H]2C1=O | . | i | 0.6 | 8.7
O=C(Nc1ccc(N2CCN(C(=O)c3ccccc3)CC2)c(Cl)c1)c1ccc(Br)o1 | 41.4 | -86.0%* | 2.4 | -5.5
COc1cc(/C=C(\C#N)C(=O)NC2CCCCC2)ccc1OCc1ccc(C(=O)O)cc1 | -93.4* | i | 0.9 | ?
Oc1c(N=Nc2ccc(F)cc2)ccc2ccccc12 | -76.2* | i | -2.0 | ?
Cc1ccc(N(C(=O)c2csnn2)C(C(=O)NCc2ccccc2)c2ccccn2)cc1 (stereo not given) | 6.2 | i | -0.3 | 2.5
CCCCNc1nnc(SCC(=O)c2c(N)n(C3CC3)c(=O)[nH]c2=O)s1 | 2.0 | i | -1.1 | -1.6
O=C(N/N=C/c1ccccc1O)C1CC(=O)N(c2ccc(F)cc2)C1 (stereo not given) | ? | i | -1.6 | -69.9*
O=C(NC(=S)NCc1cccnc1)c1cc(Br)ccc1Cl | -10.6 | i | -2.1 | -6.3
CSc1ccc(/C=C(/NC(=O)c2ccco2)C(=O)N2CCCCC2)cc1 | 1.1 | i | -2.3 | -0.6
CCCc1c(CC)c(=N)c2ccccc2n1C | 17.0 | i | 0.1 | 5.0
O=C(CSc1nnc(CNc2ccc(Cl)cc2)n1Cc1ccccc1)NCc1ccco1 | -14.9 | -108.6%* | -4.1 | -5.7
COC(=O)N/N=C/c1cc(N=Nc2ccccc2)ccc1O | -9.6 | i | -4.1 | -9.9
COc1cccc(C2C(C(=O)c3sc(C)nc3C)=C(O)C(=O)N2CCN2CCOCC2)c1OC (stereo not given) | -0.1 | -121.7%* | -3.6 | 10.9
CCC(C)c1ccc(NC(=S)N2CCN(C(=O)C3CCCO3)CC2)cc1 (stereo not given) | -10.4 | i | -74.0* | 0.9
COC(=O)c1ccc(CSc2n[nH]c(=S)s2)o1 | 7.7 | -100.3%* | 2.2 | -0.6
NC(=O)c1c(NC(=O)COC(=O)CSc2nnc(-c3ccc(Cl)cc3)o2)sc2c1CCC2 | -2.2 | -104.3%* | 0.7 | -4.5
C/C(=N\NC(=O)Cc1csc(N2CCOCC2)n1)c1ccccc1 | -0.7 | . | -0.2 | -3.3
O=S(=O)(Nc1cccc2ncccc12)c1cccs1 | -89.5* | i | -0.2 | -91.8*
COC(=O)c1nn(C23CC4CC(CC(C4)C2)C3)c2c1C(=O)N(c1ccc(Br)cc1)C2=O | 2.3 | i | -3.5 | 4.3
Oc1ccc(C=NNC(=S)Nc2cccnc2)nc1 | -6.1 | i | -1.8 | -96.8*
O=C(COC(=O)c1cccs1)NC1CCCC1 | 1.7 | i | 0.7 | 5.1

From PubChem BioAssay
